Assay outcomes (PubChem BioAssay)
C diff growth = C. difficile growth inhibition; Clostridium difficile clinical isolate growth, OD600, 24 h; active compounds read low; growth activity, negative = inhibition, % at 16 µg/mL (by protocol); 86,000 tested, 0.25% active;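 active = mean growth activity at or below -80% and every replicate also at or below -80%; inconclusive = mean at or below -80% but some replicate above -80%; inactive = mean growth activity above -80%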;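 note: 0% = DMSO wells and -100% = levofloxacin 16 µg/mL wells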
Pf Dd2 inh = blocks growth of Plasmodium falciparum Dd2 parasites; P. falciparum Dd2 growth, SYBR Green, 72 h; active compounds read low; activity change, % at 10 µM; 94,000 tested, 2.3% active; AID 1159554; in the data active = activity change below about -80%; inconclusive = no clear call, values can overlap the other calls
T cruzi growth-1 = blocks T. cruzi growth in NIH3T3 culture | AID 624255 | T. cruzi beta-gal in NIH3T3, GalScreen luminescence, 90 h | 77,000 tested, 5.9% active | inhibition, % at 8.34 µM;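 active = mean inhibition above about 93%, with at least 55% of replicates each passing it, limit read from the data, passing the limit was not always enough; inconclusive = only one of those two conditions holds; inactive = neither condition holds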
T cruzi growth-2 = Trypanosoma cruzi proliferation inhibition | 5,600 tested, 72% active | T. cruzi beta-gal in NIH3T3, GalScreen luminescence, 90 h | shares compounds with T cruzi growth-1 | AID 651739 | inhibition, % at 8.35 µM;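 active = mean replicate inhibition above about 95% and at least 55% of replicates individually reaching it, limit read from the data; inconclusive = only one of the two criteria is met; inactive = neither criterion is met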
T cruzi growth-3 = inhibitors of T. cruzi proliferation; shares compounds with T cruzi growth-1; T. cruzi beta-gal in NIH3T3, GalScreen luminescence, 90 h; inhibition, % at 2.09 µM; 5,600 tested, 21% active; AID 651740;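 active = mean inhibition above about 95%, with at least 55% of replicates also reaching it, limit read from the data; inconclusive = meets just one of the two conditions; inactive = meets neither condition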;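 note: plate controls were neutral control median for no effect and positive control median for full effect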
NIH3T3 tox = NIH/3T3 (mouse) viability loss. AID 651742. NIH/3T3 viability, CellTiter-Glo ATP luminescence, 90 h. cytotoxicity (signal decrease), % at 8.35 µM. 5,600 tested, 14% active. shares compounds with T cruzi growth-1;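 active = mean signal decrease across replicates above about 35% based on untreated-well scatter, with enough replicates individually passing, limit read from the data; inconclusive = no rule stated though some were filed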;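 note: 0% = median of neutral control wells and 100% = median of positive control wells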
NIH3T3 tox 2 = NIH/3T3 (mouse) viability loss. shares compounds with T cruzi growth-1. NIH/3T3 viability, CellTiter-Glo ATP luminescence, 90 h. inhibition, % at 24.9 µM. 5,600 tested, 56% active;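 active = mean loss of cell viability signal at or above a set limit, and enough replicates individually reaching it; inconclusive = meets only the mean limit or only the replicate share; inactive = meets neither condition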;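 note: 0% = median of neutral control wells and 100% = median of positive control wells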
Starred values were filed as active, the others as inactive; ? = inconclusive; · = no result shown. Only some compounds are listed: those with a hit (about 6.7% of all), similar ones and a draw of the others.

SMILES	C diff growth	Pf Dd2 inh	T cruzi growth-1	T cruzi growth-2	T cruzi growth-3	NIH3T3 tox	NIH3T3 tox 2
C[C@H]1CCCCO[C@H](CN(C)Cc2ccc(Cl)c(Cl)c2)[C@@H](C)CN([C@@H](C)CO)C(=O)c2cc(NC(=O)Nc3cccc4ccccc34)ccc2O1	-11	-25	?	112*	111*	2	6
CN(C)C(=O)c1ccc(-c2ccc([C@H]3[C@H]4CN(C(=O)C5CCCC5)CCCCN4[C@H]3CO)cc2)cc1	-6	-33	32	·	·	·	·
O=C(Nc1cccc(F)c1)N1CCCCN2[C@@H](CO)[C@@H](c3ccc(C#CC4CC4)cc3)[C@@H]2C1	18	-5	70	·	·	·	·
CN(C)CC(=O)N1[C@@H]2Cn3c(cccc3=O)[C@H]1[C@@H](C(=O)NCc1ccccc1)[C@@H]2CO	-1	·	60	·	·	·	·
OC[C@@H]1CC[C@@H]2O[C@H](CCc3ccc(-c4ccc(F)cc4)cc3)[C@H](n3cc(C4CC4)nn3)C[C@@H]2O1	-9	-78	·	·	·	·	·
C[C@@H]1CN([C@@H](C)CO)S(=O)(=O)c2ccc(-c3cncnc3)cc2O[C@@H]1CN(C)Cc1ccc(Oc2ccccc2)cc1	·	-15	·	·	·	·	·
O=C(C[C@H]1C=C[C@@H](NC(=O)C2CCOCC2)[C@H](CO)O1)Nc1ccc(-c2ccccc2)cc1	·	31	41	·	·	·	·
CN1C(=O)c2cc(NC(=O)Cc3cccs3)ccc2OC[C@@H]2O[C@@H](CC(=O)N[C@H]3CCN(Cc4ccccc4)C3)CC[C@@H]21	-2	·	?	89	85	-18	4
COc1ccc(NC(=O)Nc2ccc3c(c2)CC(=O)N([C@H](C)CO)C[C@H](C)[C@@H](CN(C)S(=O)(=O)c2cccs2)O3)cc1	-8	-6	-25	·	·	·	·
C[C@@H]1CN([C@@H](C)CO)S(=O)(=O)c2ccc(C#Cc3ccccn3)cc2O[C@H]1CN(C)Cc1cccc(F)c1	-3	-39	120*	97*	94	19	-54
Cn1cnc(S(=O)(=O)N2CCCCN3[C@H](CO)[C@@H](c4ccc(-c5ccccc5)cc4)[C@@H]3C2)c1	-6	26	100*	65	-2	11	28*
COCC(=O)N(C)C[C@@H]1Oc2cc(C#CCC3CCCC3)ccc2S(=O)(=O)N([C@@H](C)CO)C[C@@H]1C	4	-31	·	·	·	·	·
O=C(NCC[C@@H]1CC[C@H](NS(=O)(=O)c2ccc(F)cc2)[C@@H](CO)O1)c1ccccc1F	0	-9	·	·	·	·	·
COc1cccc(-c2ccc3c(c2)O[C@H](CN(C)C(=O)C2CC2)[C@@H](C)CN([C@@H](C)CO)S3(=O)=O)c1	·	-33	81	·	·	·	·
CCCNC(=O)N1C[C@H](C)[C@H](OC)CN(C)C(=O)c2ccc(NC(=O)CCC)cc2OC[C@@H]1C	·	11	1	·	·	·	·
Cc1ccc(S(=O)(=O)N(C)C[C@H]2Oc3c(NS(=O)(=O)c4ccc(Cl)cc4)cccc3C(=O)N([C@@H](C)CO)C[C@H]2C)cc1	-10	-4	67	·	·	·	·
CN1CCN(C(=O)C[C@@H]2C[C@@H]3c4cc(NC(=O)Nc5ccccc5F)ccc4O[C@@H]3[C@@H](CO)O2)CC1	-1	-1	1	·	·	·	·
C[C@H]1CCCCO[C@@H](CN(C)Cc2ccccc2)[C@@H](C)CN([C@@H](C)CO)C(=O)c2cc(NS(=O)(=O)c3ccc(Cl)cc3)ccc2O1	1	-51	110*	100*	55	12	103*
COc1cccc(-c2ccc3c(c2)[C@@H]2[C@@H](CCN2C(=O)C2CCOCC2)[C@@H](CO)N3)c1	-1	-7	103*	101*	?	13	17
O=S(=O)(c1cccs1)N1CCCCN2[C@H](C1)[C@H](c1ccc(C3=CCCC3)cc1)[C@@H]2CO	-1	15	76	·	·	·	·
C[C@@H]1CN([C@@H](C)CO)C(=O)c2cccc(NC(=O)c3nc4ccccc4s3)c2O[C@H]1CN(C)Cc1ccc(-c2ccccc2)cc1	5	-75	52	·	·	·	·
O=C([C@H]1[C@H](CO)[C@H]2Cn3c(ccc(C4=CCCC4)c3=O)[C@@H]1N2)N1CCCCC1	0	19	72	·	·	·	·
C[C@H](CO)N1C[C@H](C)[C@H](CN(C)C(=O)C2CCCCC2)OCCCC[C@H](C)Oc2ccc(NC(=O)Nc3cccc4ccccc34)cc2C1=O	-10	24	121*	105*	54	-17	-9
Cc1ccc(S(=O)(=O)Nc2cccc3c2O[C@H](CN(C)Cc2ccc(C(=O)Nc4ccccc4N)cc2)[C@@H](C)CN([C@H](C)CO)C3=O)cc1	8	-72	·	·	·	·	·
C[C@@H]1CN([C@H](C)CO)S(=O)(=O)c2ccc(C#Cc3cccc(F)c3)cc2O[C@@H]1CN(C)S(=O)(=O)c1ccccc1F	7	-73	104*	102*	113*	25	40*
SMILES	C diff growth	Pf Dd2 inh	T cruzi growth-1	T cruzi growth-2	T cruzi growth-3	NIH3T3 tox	NIH3T3 tox 2
C[C@@H]1CCCCO[C@@H](CN(C)Cc2ccccc2)[C@H](C)CN([C@H](C)CO)C(=O)c2cc(NC(=O)Nc3ccc4c(c3)OCO4)ccc2O1	9	-79	95	·	·	·	·
O=C(C[C@H]1CC[C@@H]2[C@H](COC[C@H](O)CN2Cc2cc(F)ccc2F)O1)N[C@@H]1CCN(Cc2ccccc2)C1	1	-77	130*	67	8	-18	-5
COCCNC(=O)[C@H]1[C@H](CO)[C@H]2Cn3c(ccc(-c4ccc(OC)cc4)c3=O)[C@@H]1N2C(=O)NC(C)C	4	20	100*	18	-23	14	19
CNC[C@@H]1Oc2ccc(NC(=O)Cn3cnnn3)cc2C(=O)N([C@H](C)CO)C[C@@H]1C	1	27	22	·	·	·	·
C/C=C/c1ccc([C@@H]2[C@@H](C#N)N(c3ncc(CC)s3)[C@@H]2CO)cc1	6	-37	?	101*	107*	19	38*
Cc1ccc(S(=O)(=O)Nc2ccc3c(c2)C(=O)N([C@H](C)CO)C[C@@H](C)[C@@H](CN(C)S(=O)(=O)c2ccc(Cl)cc2)OCCCC[C@@H](C)O3)cc1	-4	-85*	119*	103*	115*	1	15
